GLP1R cytotox – qHTS of GLP-1 Receptor Inverse Agonists: Cytotox Screen | HEK293 cAMP-luciferase reporter cells, luminescence, 24 h | Potency, µM (series often up to 38.3 µM), without a hit: top-dose activity change, negative = inhibition, most hits filed as inhibitors | 410,000 compounds, 0.13% hits | AID 624418, 2012;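 also: loss of luciferase light is scored as toxicity; % is scaled to controls: 0 for no effect and ±100 for the full control effect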
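Luminescence readout: signal drop marks cytotoxicity. Plated cells grew 12 h at 37 °C, 5% CO2, received 23 nL compound for 24 h, then got luciferase reagent, read after 12 min at RT.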
RORgamma inh – qHTS for inhibitors of ROR gamma transcriptional activity. 310,000 compounds, 5.4% hits. AID 2551, 2010. Drosophila S2 Gal4-RORgamma UAS-luciferase reporter, 20 h. Nuclear receptor ROR-gamma (Mus musculus), P51450. Potency, µM (highest dose often 53.6 µM), inactives show at the top dose activity change, negative = inhibition, hits mostly inhibitors; also: % is scaled to controls: 0 for no effect and ±100 for the full control effect; nearly all actives have a fitted effect of over 60% in size
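Using a luciferase readout, inhibitors were identified by reduced reporter activity in Drosophila cells coexpressing a copper-inducible Gal4–ROR gamma fusion and UAS-driven Photinus luciferase, incubated 20 hr after 700 uM copper sulfate.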
GLP-1R inv ag – qHTS of GLP-1 Receptor Inverse Agonists (Inhibition Mode); 410,000 compounds, 1.6% hits; Potency, µM (doses to about 38.3 µM), without a hit: at the highest dose activity change, negative = inhibition, usual class: inhibitors; HEK293 GLP-1R CRE-luciferase, luminescence, 24 h; GLP-1R form is constitutively active; also: % is scaled to controls: 0 for no effect and ±100 for the full control effect; nearly all actives have a fitted effect of over 55% in size
Target sequence (P43220 whole entry, looked up): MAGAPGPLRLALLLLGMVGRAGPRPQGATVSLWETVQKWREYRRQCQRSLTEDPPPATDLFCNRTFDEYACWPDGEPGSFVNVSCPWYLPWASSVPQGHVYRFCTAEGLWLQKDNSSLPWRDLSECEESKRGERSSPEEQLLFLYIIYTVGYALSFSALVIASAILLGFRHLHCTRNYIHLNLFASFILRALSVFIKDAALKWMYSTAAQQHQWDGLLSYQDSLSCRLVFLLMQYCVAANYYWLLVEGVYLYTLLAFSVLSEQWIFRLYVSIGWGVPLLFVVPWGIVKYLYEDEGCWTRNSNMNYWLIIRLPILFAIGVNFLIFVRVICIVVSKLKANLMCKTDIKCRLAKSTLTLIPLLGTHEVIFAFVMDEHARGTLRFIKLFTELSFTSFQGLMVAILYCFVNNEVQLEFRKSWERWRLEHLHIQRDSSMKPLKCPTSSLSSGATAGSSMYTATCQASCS
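Inverse agonism was detected as reduced cAMP-driven luciferase luminescence after 24 h compound treatment. The cells were HEK293 clones expressing constitutively active human GLP-1R with the reporter. Reporter-only and GPR119 cell lines served as counterscreen controls.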
VP16 counter – VP16 counterscreen qHTS for inhibitors of ROR gamma transcriptional activity. Drosophila S2 Gal4-VP16 UAS-luciferase, luminescence, 20 h. Potency, µM (top dose mostly 53.6 µM), inactives show at the highest dose activity, negative = inhibition, hits mostly inhibitors. 310,000 compounds, 3.5% hits;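 also: Gal4-VP16 expression switched on by copper sulfate through the metallothionein promoter; % is scaled to controls: 0 for no effect and ±100 for the full control effect; nearly all actives have a fitted effect of over 50% in size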
GLP-1R agonist – qHTS of GLP-1 Receptor Agonists; Glucagon-like peptide 1 receptor (Homo sapiens), P43220; HEK293 GLP-1R CRE-luciferase, luminescence, 4-6 h; cells express a hypersensitive GLP-1R form; 380,000 compounds, 0.007% hits; Potency, µM (top dose mostly 45.6 µM), without a hit: at the top dose activation, most hits filed as activators; AID 624172, 2012; also: % of control where 0% means no effect
Numbers without * were called inactive; [ ] = dose if it differs, or a comment. The list is not random: actives were taken first. Their share in the collection is about 5.9%. Calls follow the shape of the dose curve; as a rule, active = well fitted curve in the direction sought with a large enough effect; inconclusive = small, poorly fitted or top-dose-only effect, or another doubt; inactive = no such curve, though single readings can be large; an effect the other way counts as inactive or inconclusive. Potency is read from the fitted curve at half-maximal effect.

Screening COc1ccc(C(=O)N(c2ccc(C)cc2)S(=O)(=O)c2ccc(C)cc2)cc1 returned GLP1R cytotox inconclusive and GLP-1R inv ag 3.2µM*.
`COC(=O)C/C=C\[C@@H](C)[C@@H](/C=N\O[C@@H](C)CN1CCCc2nc(C)c(C)cc21)OC` gave RORgamma inh -5%[10 µM] and VP16 counter 6%[10 µM].
`CCNC(=O)[C@@H]1CCCN1C(=O)[C@H](CCCN=C(N)N)NC(=O)[C@H](CC(C)C)NC(=O)[C@@H](Cc1c[nH]c2ccccc12)NC(=O)[C@H](Cc1ccc(O)cc1)NC(=O)[C@H](CO)NC(=O)[C@H](Cc1c[nH]c2ccccc12)NC(=O)[C@H](Cc1cnc[nH]1)NC(=O)[C@@H]1CCC(=O)N1` gave RORgamma inh inconclusive, VP16 counter inconclusive and GLP-1R agonist -6%.
CC(C)(C)c1cc(C(=O)NNc2cccc(Cl)c2)n(Cc2ccccc2)n1 was read as GLP1R cytotox 6%, RORgamma inh inconclusive, GLP-1R inv ag 1.3µM*, VP16 counter inconclusive and GLP-1R agonist -1%.
For CC1CC(C)CN(c2ccc(C(=O)NCc3ccc4c(c3)OCO4)cc2[N+](=O)[O-])C1 (configuration not stated) the results were GLP1R cytotox -17%, RORgamma inh 33%, GLP-1R inv ag 11µM*, VP16 counter 11% and GLP-1R agonist 3%.
Oc1c(C(c2ccc(Cl)cc2)N2CCCC2)cc(Cl)c2cccnc12 (configuration not stated) was read as GLP1R cytotox inconclusive, RORgamma inh 1.4µM*, GLP-1R inv ag 5.6µM*, VP16 counter inconclusive and GLP-1R agonist -2%.
For Cc1ccc2c(=O)c(C(=O)c3ccc(F)cc3)cn(CC(=O)NCc3ccccc3)c2n1 the results were GLP1R cytotox -4% and GLP-1R inv ag -5%.
`COc1ccccc1-c1nnc(SCC(=O)c2ccc(F)cc2)n1-c1ccccc1` gave GLP1R cytotox -26%, GLP-1R inv ag inconclusive and GLP-1R agonist 0%.
CCCCCCCc1nc2sc3c(c2c(=O)n1N)CC(C)(C)OC3 was read as GLP1R cytotox -7%, RORgamma inh 28%, GLP-1R inv ag 12%, VP16 counter -1% and GLP-1R agonist 6%.
`Oc1cccc(/C=N/Nc2cccc3cccnc23)c1` gave GLP1R cytotox -17%, RORgamma inh 7.1µM*, GLP-1R inv ag inconclusive, VP16 counter inconclusive and GLP-1R agonist 1%.
Cc1cc(/C=N/NC(N)=S)c(C)n1-c1cccc(Cl)c1 was read as GLP1R cytotox inconclusive, RORgamma inh 2.8µM*, GLP-1R inv ag inconclusive, VP16 counter 10µM* and GLP-1R agonist 8%.
CCOC(=O)c1ccc(NC(=O)CSc2nnc(NC(=O)c3ccc(S(=O)(=O)N4CCOCC4)cc3)s2)cc1 was read as GLP1R cytotox 20%, RORgamma inh -1%, GLP-1R inv ag 5%, VP16 counter 0% and GLP-1R agonist 9%.
Screening COc1cc2c(cc1NC(=O)COC(=O)Cn1cnc3ccccc31)oc1ccccc12 returned GLP1R cytotox -4%, RORgamma inh 2µM*, GLP-1R inv ag inconclusive, VP16 counter 3%[0.365 µM] and GLP-1R agonist 2%.
Screening COc1cccc(NC(=O)c2cc3cccc(OC)c3o/c2=N\O)c1 returned RORgamma inh -37% and VP16 counter -28%.
CCC(=O)N1CCN(c2ccc(NC(=O)c3ccc([N+](=O)[O-])o3)cc2Cl)CC1 was read as GLP1R cytotox inconclusive, RORgamma inh 10µM*, GLP-1R inv ag 89%, VP16 counter -11% and GLP-1R agonist 17%.
For CC1=C(C(=O)N(C)C)CC(CC(=O)NC(c2ccccc2)c2ccccc2)C(=O)N1Cc1ccc(C(C)(C)C)cc1 (configuration not stated) the results were GLP1R cytotox -18%, GLP-1R inv ag inconclusive and GLP-1R agonist 2%.
For COc1ccc(-n2ncc(C(=O)NCc3cccs3)c2C2CCN(C(=O)OC(C)(C)C)CC2)cc1 the results were GLP1R cytotox -1% and GLP-1R inv ag inconclusive.
For CCc1nnc(N2C(=N)SCC2=O)s1 the results were GLP1R cytotox inconclusive, RORgamma inh 1.4µM*, GLP-1R inv ag 2%, VP16 counter 13µM* and GLP-1R agonist 2%.
`S=C(NCc1ccccc1Cl)NC1CCCC1` gave GLP1R cytotox inconclusive, RORgamma inh 6.3µM*, GLP-1R inv ag inconclusive, VP16 counter 8.9µM* and GLP-1R agonist 6%.
CCn1c(COc2ccc(Cl)cc2)nnc1SCc1nc2ccccc2[nH]1 was read as GLP1R cytotox 5%, RORgamma inh 11µM*, GLP-1R inv ag -27%, VP16 counter inconclusive and GLP-1R agonist 8%.
CC1Cc2ccccc2N1c1ncnc(N)c1[N+](=O)[O-] (configuration not stated) was read as GLP1R cytotox inconclusive, RORgamma inh 4.5µM*, GLP-1R inv ag -76%, VP16 counter inconclusive and GLP-1R agonist -6%.
`COc1cccc2c1C(=O)c1c(O)c3c(c(O)c1C2=O)C[C@@](O)(C(=O)CO)C[C@@H]3O[C@H]1C[C@H](N)[C@H](O)[C@H](C)O1` gave GLP1R cytotox inconclusive, RORgamma inh 3.5µM*, GLP-1R inv ag inconclusive, VP16 counter 5.6µM* and GLP-1R agonist -10%.
`CCOc1ccc(CC(=O)NCCc2csc(-c3ccc(C(F)(F)F)cc3)n2)cc1` gave GLP1R cytotox -17%, GLP-1R inv ag -1% and GLP-1R agonist -4%.
`COc1ccc(C(CNC(=O)c2cc(S(=O)(=O)N3CCN(c4ccccc4)CC3)ccc2Cl)N(C)C)cc1` (configuration not stated) gave GLP1R cytotox -18%, GLP-1R inv ag 10µM* and GLP-1R agonist -2%.
For COc1ccc(-c2cc(C#N)nc(N3CCN(C)CC3)n2)cc1 the results were GLP1R cytotox -4%, RORgamma inh -42%, GLP-1R inv ag inconclusive, VP16 counter inconclusive and GLP-1R agonist 7%.
For CN=C(Nc1ccc(Br)cc1)SC1CC(=O)N(c2ccc(OC)cc2)C1=O (configuration not stated) the results were GLP1R cytotox 9%, RORgamma inh 45%, GLP-1R inv ag 11µM*, VP16 counter 18% and GLP-1R agonist 12%.
For CCCc1cc(=O)[nH]c(N/N=C/C=C\c2ccccc2)n1 the results were GLP1R cytotox 6%, RORgamma inh 7.1µM*, GLP-1R inv ag -11%, VP16 counter 4%[10 µM] and GLP-1R agonist 3%.
Screening CCCCn1c(NC(=O)c2ccccc2)nc2ccccc21 returned GLP1R cytotox -12%, RORgamma inh 1.1µM*, GLP-1R inv ag 28%, VP16 counter 2.2µM* and GLP-1R agonist 7%.
CN(C)Cc1c(C(=O)N/N=C/C=C/c2ccccc2)nnn1-c1nonc1N was read as GLP1R cytotox -3%, RORgamma inh inconclusive, GLP-1R inv ag 8%, VP16 counter inconclusive and GLP-1R agonist -1%.
